About 2,200 (0.71%) of roughly 310,000 compounds showed an effect of 50% or more. Effects have a minus sign here. The full list was thinned out, with strong results kept by preference.
biological target: human ether-à-go-go-related gene (hERG) potassium channel (human, UniProt Q12809); experiment: primary screen, population patch clamp on CHO cells stably expressing hERG; higher = less effect of the substance
Sequence (Q12809 whole entry, looked up): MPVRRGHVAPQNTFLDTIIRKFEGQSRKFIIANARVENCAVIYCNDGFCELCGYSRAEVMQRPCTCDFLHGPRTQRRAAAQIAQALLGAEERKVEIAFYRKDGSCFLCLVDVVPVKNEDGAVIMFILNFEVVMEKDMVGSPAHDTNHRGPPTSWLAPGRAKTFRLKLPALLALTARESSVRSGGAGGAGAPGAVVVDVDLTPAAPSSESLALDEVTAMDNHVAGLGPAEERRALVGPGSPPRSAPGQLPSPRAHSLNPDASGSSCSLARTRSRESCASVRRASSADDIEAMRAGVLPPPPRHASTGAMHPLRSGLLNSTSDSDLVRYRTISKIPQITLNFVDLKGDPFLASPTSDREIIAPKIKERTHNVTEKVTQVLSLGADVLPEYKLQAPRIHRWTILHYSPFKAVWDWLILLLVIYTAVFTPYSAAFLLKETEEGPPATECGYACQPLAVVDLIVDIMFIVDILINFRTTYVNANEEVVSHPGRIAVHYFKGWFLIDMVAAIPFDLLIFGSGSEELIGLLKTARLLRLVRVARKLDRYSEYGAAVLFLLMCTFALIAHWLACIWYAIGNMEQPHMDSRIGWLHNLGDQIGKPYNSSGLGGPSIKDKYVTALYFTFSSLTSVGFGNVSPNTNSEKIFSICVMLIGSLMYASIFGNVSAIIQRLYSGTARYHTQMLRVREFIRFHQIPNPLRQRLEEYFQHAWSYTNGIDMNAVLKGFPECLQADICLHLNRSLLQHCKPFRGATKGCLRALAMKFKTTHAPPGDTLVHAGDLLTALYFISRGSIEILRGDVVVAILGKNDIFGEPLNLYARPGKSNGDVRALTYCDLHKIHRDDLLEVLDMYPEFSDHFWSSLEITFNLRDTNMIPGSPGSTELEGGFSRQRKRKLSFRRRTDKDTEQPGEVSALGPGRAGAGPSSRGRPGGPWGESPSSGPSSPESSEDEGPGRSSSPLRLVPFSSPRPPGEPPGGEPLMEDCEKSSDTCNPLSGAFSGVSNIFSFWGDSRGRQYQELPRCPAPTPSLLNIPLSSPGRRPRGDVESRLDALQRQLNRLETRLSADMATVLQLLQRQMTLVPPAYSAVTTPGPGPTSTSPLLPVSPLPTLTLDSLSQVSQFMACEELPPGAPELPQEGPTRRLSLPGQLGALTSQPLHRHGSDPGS

Compound	hERG current change (%, negative = inhibition) at 1uM
Cc1nc(NC(=O)c2ccccc2)sc1C	16.6%
O=C(CSc1nc(O)cc(=O)[nH]1)Nc1ccc2c(c1)CCC2	18.4%
COc1ccc2c(c1)CCc1c(C(=O)N3CCCCCC3)noc1-2	-1.37%
CCOC(=O)C1(Cc2cccc(OC)c2)CCN(Cc2cnc(N)nc2)CC1	5.79%
N#Cc1ccccc1CSc1ccc(-c2nc3ccccc3[nH]2)cn1	16.2%
CCN1CCN(C(=O)Cn2ncc3c2-c2ccccc2OC3)CC1	0.123%
CCOc1ccc(C(=O)N2CCN(c3ccccc3)CC2)cc1OCC	1.55%
O=C(Nc1cnn(Cc2ccc(Cl)cc2)c1)C1CCCC1	-7.77%
Cc1ccc(NC(=O)CN(C)C(=O)Cn2c(=O)oc3ccccc32)cc1	7.84%
Cc1ccc(-c2nnn(CC(=O)N(c3ccc4c(c3)OCCO4)C(C(=O)NCC3CCCO3)c3ccc(F)cc3)n2)o1 (stereo not shown)	10.9%
Cc1cccn2c(=O)c3cc(C(=O)NCC4CCCO4)c(=N)n(CCc4ccccc4)c3nc12 (stereo not shown)	-84.4%
CCOC(=O)N1CCC(NC(=O)C2CCCN(Cc3nc(-c4ccc(CC)cc4)oc3C)C2)CC1 (stereo not shown)	-39.3%
CCS(=O)(=O)Nc1ccc(C2=NN(C(=O)c3ccco3)C(c3cccc(F)c3)C2)cc1 (stereo not shown)	0.693%
Cc1occc1C(=O)NC1CCCN(Cc2ccc(CC(C)C)cc2)C1 (stereo not shown)	6.64%
Cc1ccc2c(c1)NC(=O)C(CC(=O)NCCCN1CCc3ccccc3C1)O2 (stereo not shown)	-58.5%
O=C(CN1CCN(C(=O)c2ccco2)CC1)NCc1ccc(Cl)cc1	-35.1%
CN(C)/N=C/C=C1\CCC/C(=C/c2cccs2)C1=O	7.9%
COc1ccc(N2CCN(C(=O)c3ccc(F)cc3)CC2)c([N+](=O)[O-])c1	-38.3%
O=C(c1ccccc1)c1ccc2c(c1)OCCOCCOCCO2	8.88%
CCN1CCN(c2nc(-c3cccnc3)nc3ccccc23)CC1.Cl	-18.4%
COc1ccc(-n2c(Cc3cccn3C)nnc2SCC(=O)Nc2ccccc2OC)cc1	-4.23%
CCN(CC)CCN1C(=O)c2ccccc2NC1c1ccc(F)cc1 (stereo not shown)	-30.5%
C=C1CC(C)OC(c2ccccc2OCC(O)CN2CCCCC2)C1 (stereo not shown)	-63.3%

Compound	hERG current change (%, negative = inhibition) at 1uM
O=C(c1ccc2c(c1)OCO2)C1CCCN(Cc2ccc(OC(F)F)cc2)C1 (stereo not shown)	-53%
COc1ccc(OC)c(C(=O)c2coc3ccc(O)c(CN4CCOCC4)c23)c1	-6.28%
COc1ccc(OCc2nnc(SCc3ccc(C(=O)O)cc3)o2)cc1	16.6%
CN1CCc2c(sc3c2c(NCc2ccco2)nc2nnnn23)C1	-72.8%
OCC1(CCc2ccccc2)CCN(Cc2cc(F)ccc2-n2cccn2)CC1	-85.3%
COc1ccc(NC(=O)N2CCC(Cc3ccccc3)CC2)cc1	6.74%
COc1ccc(/C=C(\NC(=O)c2ccccc2)C(=O)N2CCN(C)CC2)cc1	-75.2%
Cc1ccc(-c2cc(C(=O)Nc3cccnc3)c3ccccc3n2)s1	12.1%
CCOc1ccc(Cl)cc1Nc1nc(NCCO)nc(N2CCCC2)n1	5.92%
CCOC(=O)c1cnc2c(C(=O)OC)cccc2c1NCc1ccco1	-71.4%
C/C(=N\NC(=O)C1(C)CC1(Br)Br)c1cccc(NC(=O)c2ccc(C)o2)c1 (stereo not shown)	11.8%
CC(C)(C)n1ncc2c(=O)n(Cc3cccc(Cl)c3)cnc21	-10.1%
COc1ccc(CN2CCN(C(C)C)C(CCO)C2)cc1Cn1cccn1 (stereo not shown)	12%
NC(=O)CSc1nnc(CNc2ccc(F)cc2)n1CC1CCCO1 (stereo not shown)	-1.77%
CC(C)Cc1cc(CN2CCCC(CO)(Cc3cccc(Cl)c3)C2)[nH]n1 (stereo not shown)	-14.7%
CC(=O)Nc1ccc(S(=O)(=O)Nc2ccc(-c3ccc4nnc(C)n4n3)cc2)cc1	-3.52%
O=C(COC(=O)COc1ccc(Br)cc1)NCCC1=CCCCC1	1.54%
CCOC(=O)c1ccc(Oc2nc(NC(C)(C)C)nc(N(C)C)n2)cc1	6.02%
CCc1ccc(-c2nc(CN3CCC(C(=O)NCCc4ccc(OC)c(OC)c4)CC3)c(C)o2)cc1	-40%
CCc1cc(=O)oc2cc(C)cc(OCC(=O)NCc3ccncc3)c12	-8.01%
COc1cc(-c2nc3ccccn3c2NCC2CCCO2)ccc1O (stereo not shown)	2.7%
CCCCN(C)C(=O)C1CCN(C/C(C)=C/c2ccccc2)CC1.O=C(O)C(=O)O	-54.3%
Nc1ccc(C(=O)NCc2ccccc2)cc1	8.94%

— PMC4336329 (PLoS ONE, 2015)
